Holding throughout (format): functional
The target of experiment [1] is Solute carrier family 2, facilitated glucose transporter member 1 (Homo sapiens) (UniProt P11166). As to the kind of experiment: ST_JUDE_LEISH: Cytotoxicity at 2uM final concentration against transgenic Leishmania Mexicana promastigotes LmGLUT1 that are glucose transport deficient and complemented with the human glucose transporter GLUT1. Activity is measured by DNA content using SYBR green in vitro.

In experiment [2] the target is Hexose transporter 1 (Plasmodium falciparum) (UniProt O97467). Kind of experiment: ST_JUDE_LEISH: Cytotoxicity at 2uM final concentration against transgenic Leishmania Mexicana promastigotes LmPfHT that are glucose transport deficient and complemented with the Plasmodium falciparum hexose transporter. Activity is measured by DNA content using SYBR green in vitro.
The target in experiment [3] is Glucose transporter (Leishmania mexicana) (UniProt O61059). Kind of experiment: ST_JUDE_LEISH: Cytotoxicity at 2uM final concentration against transgenic Leishmania Mexicana promastigotes LmGT2 that are glucose transport deficient and complemented with the L. Mexicana glucose transporter 2. Activity is measured by DNA content using SYBR green in vitro.

What is called inhibition is the relative decrease from the control value, in per cent.

The structures appear in SMILES notation.

Sequence of Solute carrier family 2, facilitated glucose transporter member 1 (Homo sapiens) (P11166 whole entry): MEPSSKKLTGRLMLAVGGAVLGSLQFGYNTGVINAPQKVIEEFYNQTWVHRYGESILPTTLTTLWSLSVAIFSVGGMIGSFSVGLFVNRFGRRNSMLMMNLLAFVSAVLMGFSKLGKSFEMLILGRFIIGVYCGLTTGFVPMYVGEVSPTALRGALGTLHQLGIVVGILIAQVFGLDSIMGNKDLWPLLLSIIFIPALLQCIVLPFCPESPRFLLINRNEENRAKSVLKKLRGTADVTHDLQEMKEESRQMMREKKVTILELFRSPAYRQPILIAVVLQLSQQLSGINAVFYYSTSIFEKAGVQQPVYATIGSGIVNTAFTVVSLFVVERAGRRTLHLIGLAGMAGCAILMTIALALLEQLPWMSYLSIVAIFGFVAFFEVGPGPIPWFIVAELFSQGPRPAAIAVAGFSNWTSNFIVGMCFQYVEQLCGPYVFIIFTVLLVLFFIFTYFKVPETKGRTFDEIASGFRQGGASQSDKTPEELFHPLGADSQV

In the case of `CS(=O)(=O)CCNCc1ccc(-c2cc3c(Nc4ccc(OCc5cccc(F)c5)c(Cl)c4)ncnc3s2)[nH]1`, the inhibition in experiment [1] stood at 0.33%; in experiment [2], 0.24%; in experiment [3] it was 0.92%.

Consider `COc1ccc(C2CCN(CCCCNC(=O)c3ccc(NC(=O)c4ccc(Cl)cc4)cc3)CC2)c(C)c1`, for which the inhibition is -0.79% in experiment [1], -0.57% in experiment [2] and -2.18% in experiment [3].

Regarding `Cc1cccc2nc(-c3cccc(-c4ccc(CNCCNC(=O)c5ccnn5C)cc4)c3)[nH]c12`, the inhibition in experiment [1] is -1.64%; in experiment [2] it was 0.67%; in experiment [3], -2.92%.

Consider `CCC(C)CNC(=O)CN1CN(c2ccccc2)C2(CCN(C(=O)c3ccc(Br)cc3)CC2)C1=O` (stereo not drawn), for which the values for the inhibition in experiment [1], in experiment [2] and in experiment [3] were 0.35%, -0.13% and 0.82%, respectively.

As to `CC(C)c1ccc(OCC(O)CN(C)C(C)C(O)c2ccccc2)c(Br)c1` (stereo not drawn), the inhibition in experiment [1] turned out to be 5.55%; in experiment [2] it was 12.5%; in experiment [3], 10.4%.

Turning to `Cc1ccc(Nc2nc(C)cc(N3CCN(c4ccccc4)CC3)n2)cc1`, the figures for the inhibition in experiment [1], in experiment [2] and in experiment [3] were 5.18%, 5.92% and 2.13%, respectively.

As for `N#CCCN1CCN(Cc2ccc(-c3cccc(-c4nc5cc(F)ccc5[nH]4)c3)cc2)CC1`, the inhibition in experiment [1] amounted to 2.61%; in experiment [2] it was 2.18%; in experiment [3], 3.17%.

`Cc1cccc(OCCCCON2C(=N)N=C(N)NC2(C)C)c1C`: the inhibition in experiment [1] was determined as 0.1%; in experiment [2], 0.14%; in experiment [3], 1.69%.

For `Cc1ccc(N2CCN(C(=O)c3cccc(-c4cncc5nc(-c6ccco6)n(C)c45)c3)CC2)nc1`, the inhibition in experiment [1] is 6.13%; in experiment [2] it was 5.42%; in experiment [3], 5.39%.

For the compound `CC(C)c1ccc(CN2CCC(CNC(=O)c3cc(-c4ccc(N(C)C)cc4)cs3)C2)cc1` (stereo not drawn), the inhibition in experiment [1] amounted to 2.27%; in experiment [2], 3.51%; in experiment [3], 2.27%.

As for `CC(C)(C)c1cc(C(=O)N2CCN(c3ccc(C(F)(F)F)cn3)CC2)n(Cc2ccc(F)cc2)n1`, the results for the inhibition in experiment [1], in experiment [2] and in experiment [3] were -1.9%, -3.19% and -1.88%, respectively.

Regarding `Cc1cc(N2CCCC2)nc(Nc2ccc(NC(=O)c3cccc(F)c3)cc2)n1`, the inhibition in experiment [1] worked out at 33.5%; in experiment [2], 14.7%; in experiment [3] it was 16.2%.

`O=C(N[C@@H](Cc1ccccc1)[C@H](O)CNCCC(F)(F)F)c1cccc(OCC2CC2)c1`: the inhibition in experiment [1] was -0.59%; in experiment [2], -0.22%; in experiment [3] it was 0.56%.

`Oc1ccccc1CN1CCC2(CCCN(Cc3ccccc3F)C2)C1` (stereo not drawn): the inhibition in experiment [1] was 2.03%; in experiment [2], -1.06%; in experiment [3], 1.57%.

Take `Cc1cccc2nc(-c3ccc(-c4ccc(NC(=O)C(C)CN5CCN(C)CC5)cc4)s3)[nH]c12` (stereo not drawn): the inhibition turned out to be 3.39% in experiment [1], 3.1% in experiment [2] and 2.29% in experiment [3].

With `CCCCN1C(=O)C2CC(=O)CC(C3CCCCC3)C2C1=O` (stereo not drawn), the values for the inhibition in experiment [1], in experiment [2] and in experiment [3] were 0.97%, 0.42% and 2.77%, respectively.

As for `O=C(NC1CCN(c2ccnc(Nc3ccc(F)cc3)n2)C1)c1cc2ccccc2s1` (stereo not drawn), the values for the inhibition in experiment [1], in experiment [2] and in experiment [3] were 0.69%, 1.57% and 1.27%, respectively.

With `CC(c1cccc(S(=O)(=O)NCc2ccc(Cl)cc2Cl)c1)N1CCC(N2CCCCC2)CC1` (stereo not drawn), the figures for the inhibition in experiment [1], in experiment [2] and in experiment [3] were 8.44%, 4.33% and 3.71%, respectively.

On to `CCN(CCCN1CCCCC1)c1cc(C)nc(Nc2cccc(C(F)(F)F)c2)n1`, for which the inhibition in experiment [1] was -5.65%; in experiment [2], 2.63%; in experiment [3], 11%.

On to `CN(C)CCCOc1ccc(CN2CC[C@H](NC(=O)c3ccc(Cl)c(Cl)c3)C2)cc1Br`, for which the values for the inhibition in experiment [1], in experiment [2] and in experiment [3] were 3.8%, 0.94% and 0.53%, respectively.

For `CCCCCN1CCCN(Cc2cccc(NC(=O)c3cc4ccccc4s3)c2)CC1`, the inhibition in experiment [1] amounted to 1.99%; in experiment [2], 1.5%; in experiment [3], 3.66%.

For the compound `CCc1c[nH]c2c(N3CCCC3=O)cc(C(=O)N[C@@H](Cc3ccccc3)[C@H](O)CNC(C)(C)CCCC(C)C)cc12`, the inhibition worked out at 12.2% in experiment [1], 9.72% in experiment [2] and 8.72% in experiment [3].

Take `COc1cc(OC)cc(C(=O)Nc2nc(-c3ccccn3)cs2)c1`: the inhibition was determined as 7.32% in experiment [1], 14.4% in experiment [2] and 7.57% in experiment [3].

With `O=C(/C=C/c1ccc(C(F)(F)F)cc1)N1CCC(CCN2CCC(c3c[nH]c4ccccc34)CC2)CC1`, the inhibition in experiment [1] amounted to 16.8%; in experiment [2] it was 9.28%; in experiment [3] it was 3.39%.

Take `C=CCN(c1nc(NC)nc(NCc2c(OC)cccc2OC)n1)C1CCCC1`: the inhibition in experiment [1] stood at 5.12%; in experiment [2], 3.87%; in experiment [3], 1.88%.

`O=C(Nc1ccc(N2CCCCC2)c(Cl)c1)c1nc[nH]n1`: the inhibition was 2.18% in experiment [1], -0.39% in experiment [2] and 1.65% in experiment [3].

For `COc1ccc2nccc(N/N=C/c3cccc([N+](=O)[O-])c3)c2c1`, the inhibition in experiment [1] was found to be 3.18%; in experiment [2], 2.68%; in experiment [3] it was 4.33%.

For the compound `c1ccc(-n2cncn2)cc1`, the inhibition in experiment [1] was found to be 0.46%; in experiment [2], 1.47%; in experiment [3], 4.67%.

With `c1ccc(CN2CCC(NCc3ccc(-c4cccc(CNC5CCCC5)c4)cc3)CC2)cc1`, the inhibition is 15.8% in experiment [1], 8.03% in experiment [2] and 0.89% in experiment [3].

Regarding `CC(C)N(CC(=O)c1ccc(O)c(C(=O)O)c1)Cc1ccccc1`, the inhibition in experiment [1] came to 3.53%; in experiment [2], 3.51%; in experiment [3] it was 1.67%.

With `O=S(=O)(ON=C1CCc2ccccc21)c1ccc(Cl)cc1`, the inhibition is 1.95% in experiment [1], -0.07% in experiment [2] and 3.35% in experiment [3].

In the case of `CCCC(C)Nc1nc(C)cc(N[C@@H](Cc2ccccc2)C(=O)NCCOc2ccccc2)n1` (stereo partly drawn), the inhibition in experiment [1] was 4.27%; in experiment [2], 3.26%; in experiment [3], 1.16%.

Turning to `COc1ccc(N2C(N)=NC(N)=NC2(C)C)cc1`, the inhibition in experiment [1] came out at 1.65%; in experiment [2] it was 3.07%; in experiment [3], 2.77%.

As to `CC(C)(C)c1cc(C(=O)N2CCC(c3ccccn3)CC2)n(Cc2ccccc2)n1`, the results for the inhibition in experiment [1], in experiment [2] and in experiment [3] were 0.22%, 1.08% and -0.6%, respectively.

In the case of `c1ccc(CCNCc2cccc(-c3ccc(CNc4ccc5ncccc5c4)cc3)c2)cc1`, the inhibition worked out at 4.72% in experiment [1], 3.92% in experiment [2] and 3.8% in experiment [3].

For the compound `COc1ccc(CCNCc2cc3c(C(C)(C)C)nn(-c4ccc(Cl)cc4)c3[nH]c2=O)cc1OC`, the inhibition is -2.79% in experiment [1], -2.78% in experiment [2] and -5.42% in experiment [3].

The record behind these values is ChEMBL document CHEMBL3433997, “St. Jude Leishmania screening dataset” (2016).
